These results are taken from the supplement of paper PMC6555819.

The test relates to VDR:RXRa (NR concentration 270 nM, RXRa partner concentration 90 nM). Briefly: PBM binding z-score (relative to random genomic background probes); higher = stronger binding; sequences stand for … in GC…GCGATTGACAGCGTAGAATGAAGG
The procedure: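 Protein-binding microarray (Agilent 4x180K custom design, double-stranded 60-nt probes: 5' GC cap, 34-nt variable region, 24-nt constant primer region; full probe sequence given). Purified or IVT nuclear receptor:RXRα heterodimers (3:1 NR:RXRα, mostly 270:90 nM) or homodimers were incubated for 1 h in PBS with 2% milk and no ligand, then detected with Alexa488 antibodies. Fluorescence from o1-orientation probes (~5 replicates averaged) was converted to z-scores against 500 random hg19 background probes. Variable regions are seed direct-repeat (DR0–DR5) sites, all their single-nucleotide variants and half-site ablations.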
Sequence CTATGTAGGTTAAGGGAGTCATTCAGTTTGAAAG displayed a PBM binding z-score of 1.94. Under AGTCAAACTTCAGGACGAGGTAACGTAAAGCACG stands -0.131; under TCTTGTAGATCAACAGGAGGTTAATAAAGATCGA, 0.648; under GCTGCTAGGTCAACTGATGGTCACCTAAAGCTCG, 2.05.

The sequence TGTCAAAGGTCAAAGGTAACGTAAGTATCCACAC had a PBM binding z-score of 6.2. As for CGTCAAAGGTCAACTAAGGTAACGTAAAGCACGC, the PBM binding z-score was 6.2.

As to CGAACTAGGTCATCCAGGACCGTGAATACATTGA, the PBM binding z-score was determined as 2.39. In turn, CGTCCAAGGTCATAGGAGGTCAATGAAGACAGAT gave a PBM binding z-score of 7.01. As to CGAACTAGGTCAAGGGACAGTGAAAGGCGACGTA, the PBM binding z-score amounted to 0.899. To CCTGCTAGGTCATGGTCAGCGAATCTACAGTATG belongs 1.5; to TAGCCTAAGTCATGCGGGCCAGTATAGTGTCGGC, -0.392. GCTGCGAGGTCAACTGATGGTCAGCTAAAGCTCG showed a PBM binding z-score of 5.48. To ACTTACGGGTCTACGAGGTTATAGCACGCGTATA belongs 2.83; to CCTACTGGTCCAAGGTCATTGATCAGTCAAAGCA, 3.79; to ACGCGGAGGACAAAGGTCAGAGCTACGCCAGTGA, 3.14. Consider CGAACTAGGTCGTCCAGGACAGTGAATACATTGA, for which the PBM binding z-score came to 1.65. Turning to ATATGTAGGTTAGCTGGGGTCATTCACACTAGGC, the PBM binding z-score was determined as 6.32. Under CAAACTAGGTCACAAAAGGTCAAAGTCGAATGAC stands 6.51; under CGAACTAGGTCGAGGACAGTGAATCTCCGCACGC, 0.0505.

CCTTACGGGTAACGAGGTTATAGCACGACGAGCG showed a PBM binding z-score of 1.38.

TAGCCTAGGGCATTCAGGGGCCAGTATAGAAAGC yielded a PBM binding z-score of -0.213. AGTCAAAGTTTATCTAGGTAACGTAAGATATGCT showed a PBM binding z-score of 0.584. The sequence TCTCGGAGGAAACGAAAGGTCAGAGCTCGACATC returned a PBM binding z-score of 2.44.

As for CAAACCAGGTCAAGAGGTCAAAGTCCGCTTCCCG, the PBM binding z-score worked out at 6.45. In turn, ATCGAAAGGTCCAAGGTGAGTATACCCACCCGAA registered a PBM binding z-score of 0.423. For the sequence TCTAGTTGGTCACGGAGGGCACACACGACGGGTA, the PBM binding z-score is 3.62. The sequence TATACAAGGTCAAAGGCCAGAGTACGAATGTCGA had a PBM binding z-score of 4.83. Regarding CGAACAAGGTCATTGACAGGACAGTGAATAGTAA, the PBM binding z-score turned out to be 4.88. Under CTATGTAGGTTAGGGGGGTCATTCAGTTTGAAAG stands 7.68; under CCTCGGAGGACAGAAGGTCAAAGCTGTCCGCTTT, 2.84; under CGAACGAGGTCATGAGTTGATAGCAAATGCCGAT, 5.57. CGTCCAAAGTCAAAGGTCAGTGAAGAGATGACGG yielded a PBM binding z-score of 3.16.

With TAGCCTAGTTCATGCGGGCCAGTATAGTGTCGGC, the PBM binding z-score stood at 1.14. For the sequence CCTACTGGGCCATTCAGAGGGCATTGATCATATG, the PBM binding z-score turned out to be 0.0939. TGTCAAAGTTCAAAGGTTACGTAAGTATCCACAC showed a PBM binding z-score of 6.4. Take AATACAGGGTCATCTTAGGCCAGAGTACGCACAG: the PBM binding z-score was 5.31.

The sequence TGTCAAAGTTCAAAGGTGACGTAAGTATCCACAC yielded a PBM binding z-score of 5.65. Under ATCGAAAGGTCGTGAGGTAAGTATACAGAAAGGC stands 3.44. In turn, TATACAGGGTCAAAGGCCAAAGTACGAATGTCGA came in with a PBM binding z-score of 5.31. Regarding CCTTACGGGTTACTCCAGGTTATAGCATCGGAGT, the PBM binding z-score stood at 1.39.
